Screening results: PubChem BioAssay, National Center for Advancing Translational Sciences (NCATS)
In the library only some 2.4% were active in any assay of this set; here they are far more common.
D2 ag-1 = activates the human D2 dopamine receptor; activation, % at 2 µM; 340,000 compounds, 0.53% hits; P14416; AID 485358; HEK293 T-REx D2 cells, calcium flux agonist mode;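 active = activation over 3 SD above normal in the single-dose calcium agonist read, cut at about 30% in these data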
Target sequence (P14416 whole entry, looked up): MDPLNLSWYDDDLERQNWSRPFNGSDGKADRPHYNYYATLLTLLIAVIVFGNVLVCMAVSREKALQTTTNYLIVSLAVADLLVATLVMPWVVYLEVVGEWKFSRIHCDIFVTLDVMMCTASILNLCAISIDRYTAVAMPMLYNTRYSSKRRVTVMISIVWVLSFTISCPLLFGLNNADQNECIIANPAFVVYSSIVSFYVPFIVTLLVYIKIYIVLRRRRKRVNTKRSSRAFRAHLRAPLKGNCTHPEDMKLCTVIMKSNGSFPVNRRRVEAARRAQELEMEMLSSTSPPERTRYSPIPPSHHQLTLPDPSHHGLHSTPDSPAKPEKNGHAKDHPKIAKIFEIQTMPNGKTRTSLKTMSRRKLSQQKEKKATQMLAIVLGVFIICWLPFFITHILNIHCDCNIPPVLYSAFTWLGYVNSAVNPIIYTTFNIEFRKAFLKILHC
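In this primary screen, compounds producing a positive calcium signal within 180 s of addition to tetracycline-induced, force-coupled HEK293 Trex D2 cells are flagged; cells are dye-loaded with a no-wash calcium kit beforehand.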
D2 ag-2 = human D2 receptor agonism in beta-arrestin assay. P14416. DiscoveRx PathHunter D2 beta-arrestin, luminescence, 90 min; 100% = 57 uM dopamine signal. activation, % (concentration not given with the values). 360,000 compounds, 0.084% hits; in the data active = activation above about 40%; inconclusive = between about 15% and that limit
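Agonist mode: compounds alone added to overnight-plated D2 PathHunter cells for 90 min at 37 C, with 57 uM final dopamine (EC100) defining full response. Beta-arrestin recruitment detected by chemiluminescent reagent, read after 1 h at ambient temperature.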
D2 PAM-1 = human D2 receptor positive allosteric modulation. potentiation, % (no concentration beside the values). P14416. 360,000 compounds, 0.23% hits. DiscoveRx D2 beta-arrestin cells, luminescence, 90 min; 100% = 57 uM dopamine signal; in the data active = potentiation above about 50%; inconclusive = mostly about 30% to 49%
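PathHunter D2 cells, attached overnight at 37 deg C, received compound in DMSO plus dopamine at EC20 (50 nM final) for 90 min at 37 deg C. Beta-arrestin recruitment was read as luminescence after 1 h with detection reagent at ambient temperature.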
D2 antagonist = D2 dopamine receptor (human) antagonism; inhibition, % at 10 µM; HEK293 TREx D2 cells, calcium flux, dopamine EC80; 340,000 compounds, 2% hits; AID 485344; in the data active = inhibition above about 30%; inactive = below that, where a call was filed
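Cells plated overnight at 30 C with tetracycline; no-wash calcium dye, 30–90 min RT; 10 s baseline; compound pinned; 180 s read; EC80 dopamine added; another 180 s read.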
D2 PAM-2 = positive allosteric modulators of human D2 dopamine receptor; HEK293 T-REx D2, calcium flux, EC20 dopamine potentiation; 340,000 compounds, 0.34% hits; P14416; potentiation, % at 10 µM;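 active = potentiation over 3 SD above the plate norm, cut at about 30% in these data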
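Potentiation of an EC20 dopamine calcium response is measured in a force-coupled, tetracycline-inducible Hek293 Trex D2 line. Compound-only kinetic reads over 180 s flag agonists before dopamine addition.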
Hits are given with their value; i = inactive; ? = inconclusive; nt = no result shown.

SMILES | D2 ag-1 | D2 ag-2 | D2 PAM-1 | D2 antagonist | D2 PAM-2
Cc1noc(Cn2c(=O)c3cc4c(cc3n(CC(=O)Nc3cccc(Cl)c3)c2=O)OCO4)n1 | i | nt | nt | nt | i
COc1cc(/C=N\NC(=O)c2ccc(C)nc2)ccc1OC(=O)c1ccco1 | i | i | i | 34.4 | i
COCCN1CSC(=S)N(Cc2ccco2)C1 | i | i | i | i | i
CCCC(=O)Nc1nc(C(=O)OCC)cs1 | i | i | i | i | i
Cc1ccc(CNC(=O)c2ccc(Nc3nc4ccccc4n4nnnc34)cc2)cc1 | i | nt | nt | nt | i
Cc1ccc(C(=O)COC(=O)CSc2cccc3cccnc23)c(C)c1 | nt | i | 57 | nt | nt
CCOC(=O)c1ccc(NC(=O)N2CCOc3ccccc32)cc1 | i | nt | nt | nt | i
CCOc1ccc(S(=O)(=O)N2CCN(S(=O)(=O)c3ccc(C(C)=O)cc3)CC2)cc1 | i | i | i | 35.7 | i
C/C(=N\N=C1/SC(CC(=O)O)C(=O)N1c1ccccc1)c1ccc(C)cc1 (configuration not stated) | i | i | i | 30 | i
COc1cccc(C(C(=O)NC2CCCCC2)N(Cc2ccco2)C(=O)c2ccccn2)c1 (configuration not stated) | i | i | i | 34.1 | i
CCOC(=O)c1ccc(Nc2c(-c3ccc(N(C)C)cc3)nc3nc[nH]n23)cc1 | i | nt | nt | nt | i
COC(=O)c1ccc(CN2CCCCC2)cc1 | i | i | i | 35.2 | i
Cc1cc([N+](=O)[O-])nn1CC(=O)NC(C)c1ccccc1 (configuration not stated) | i | i | i | i | i
CC(C)Oc1ccc(CNC(=O)c2ccc(CN3CC(=O)N4CCCCC4C3=O)cc2)cc1 (configuration not stated) | nt | nt | nt | nt | i
CN(C)C(=O)[C@H]1C[C@H]1[C@@H](O)[C@H](CO)NC(=O)[C@H](COCc1ccccc1)NC(=O)OC(C)(C)C | i | i | i | i | i
CCCCCCCNC(=O)C1(CC2CC(c3ccc(Cl)cc3)=NO2)CCN(C(=O)c2cc(OCC)c(OCC)c(OCC)c2)CC1 (configuration not stated) | i | i | i | 44 | i
Oc1ccc(-c2csc(-c3ccccc3)n2)cc1O | i | i | i | i | i
COc1ccc(N(CC(=O)Nc2cc(C)cc(C)c2)S(=O)(=O)c2ccccc2[N+](=O)[O-])c(OC)c1 | i | i | i | 53 | i
O=C(Nc1cccc(C(F)(F)F)c1)C1CCN(S(=O)(=O)c2ccc(N3CCCC3=O)cc2)CC1 | i | i | i | 64 | i
O=C1CC(N2CCC(O)(c3ccc(Cl)cc3)CC2)C(=O)N1 (configuration not stated) | i | i | i | 31.3 | i
CCCC[n+]1ccn(-c2nc3c([N+](=O)[O-])cccc3n2C)c1 | i | i | i | 34.1 | i
CCCCNCCOCCOc1ccc(Cl)cc1Br | i | i | i | 72 | i
N#Cc1c(-c2ccco2)nc(SCc2ccc(F)cc2)[nH]c1=O | i | i | i | i | i
COc1ccccc1NS(=O)(=O)c1cccc2cccnc12 | i | i | i | 31.1 | i
CC(=O)N1c2ccc(S(=O)(=O)N3CCC(C(=O)Nc4cc(C)cc(C)c4)CC3)cc2CC1C (configuration not stated) | i | i | i | 71 | i
SMILES | D2 ag-1 | D2 ag-2 | D2 PAM-1 | D2 antagonist | D2 PAM-2
Cn1c(SCc2ccc(Br)cc2)nc2ccccc2c1=O | i | i | i | i | i
COc1ccccc1N1CCN(Cc2cn[nH]c2-c2ccc(F)cc2)CC1 | i | i | i | 82 | i
O=S(=O)(c1ccccc1)N1CCC(N2CCN(c3ccccc3)CC2)CC1 | 74.0 | nt | nt | 70.7 | i
CCOc1ccc(Nc2nnc(-n3nc(C)cc3C)c3ccccc23)cc1 | i | nt | nt | nt | i
CC(C)CCNC(=O)c1c(CSc2ccc(Cl)cc2)noc1C(=O)NCc1ccccc1 | nt | i | i | nt | nt
COc1cc(C(=O)NCCc2ccc(S(=O)(=O)N3CCCC3)cc2)cc(OC)c1OC | i | i | i | 58.0 | i
CCOC(=O)/C(=C/C=C1\Sc2cc(OCC)c(OCC)cc2N1CC)C(C)=O | 88 | i | i | 72 | i
O=C(Cc1ccccc1)NCC(=O)N1CCN(c2ccccc2)CC1 | i | i | i | i | i
c1ccc2c(c1)CCN(CCCNc1nc3ccccc3n3cnnc13)C2 | i | i | i | 69.9 | i
Cc1ccc(-c2nn(-c3ccccc3)cc2CO)cc1 | i | i | i | i | i
